# Measured values published in PubChem BioAssay (NCATS).
# Records with an inconclusive call do not appear. Entries that show only a call come without a potency. Active and inactive are the calls of the source. Calls come from the whole dose curve; as a rule, active = well fitted inhibition curve with a large enough effect; inconclusive = small, poorly fitted or top-dose-only effect, or effect the other way; inactive = flat fitted curve, though single readings scatter.
# Biological target: ATP-dependent 6-phosphofructokinase (Trypanosoma brucei brucei) (UniProt O15648)
# Sequence (O15648 whole entry, looked up): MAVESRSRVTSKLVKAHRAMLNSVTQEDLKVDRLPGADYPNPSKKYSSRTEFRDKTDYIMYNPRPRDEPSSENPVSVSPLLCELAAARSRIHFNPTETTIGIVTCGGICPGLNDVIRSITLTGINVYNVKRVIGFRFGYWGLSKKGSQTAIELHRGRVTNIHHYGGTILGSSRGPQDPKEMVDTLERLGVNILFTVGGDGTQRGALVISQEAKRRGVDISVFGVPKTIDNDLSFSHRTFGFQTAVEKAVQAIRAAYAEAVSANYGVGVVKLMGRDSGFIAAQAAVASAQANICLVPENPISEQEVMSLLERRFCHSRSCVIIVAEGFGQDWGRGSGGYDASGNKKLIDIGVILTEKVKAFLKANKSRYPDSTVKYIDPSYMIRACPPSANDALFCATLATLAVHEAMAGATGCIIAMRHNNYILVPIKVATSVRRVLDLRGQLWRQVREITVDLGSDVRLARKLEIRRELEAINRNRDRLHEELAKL
# Test: qHTS Validation Assay to Find Inhibitors of T. brucei phosphofructokinase (AID 485368)
# Conditions: T. brucei PFK enzyme assay, qHTS 7-point titration; series mostly up to 57.5 µM
# Text: NIH Molecular Libraries Probe Production Network [MLPCN]
# NIH Chemical Genomics Center [NCGC]
# PI Name: Malcolm Walkinshaw, University of Edinburgh
# Various species of the protozoan family Trypanosomatidae are responsible for a range of serious human diseases in tropical and subtropical areas of the world. […] Many of the disorders caused by trypanosomatids are fatal if left untreated, but most currently used drugs are inefficient and toxic.
# Oxidative metabolism involving the mitochondrial tricarboxylic acid cycle and oxidative phosphorylation are repressed in these parasites, and recent RNA interference (RNAi) experiments have shown that even partial depletion of certain individual glycolytic enzymes can lead to the death of cultured parasites. One such glycolytic enzyme, phosphofructokinase (PFK), catalyzes the formation of fructose-1,6-bisphosphate (F1,6BP) and ADP from fructose-6-phosphate (F6P) and ATP, and in many metabolic circumstances makes an important contribution to the control of flux through the glycolytic pathway. As a specific glycolytic target, PFK is particularly attractive as it catalyzes the first irreversible step in glycolysis, and structural and kinetic studies have shown very substantial and essential differences from corresponding host enzymes, allowing for the discovery of parasite-selective inhibitors.
# The goal of this screen is to find small-molecule inhibitors of T. brucei PFK using a biochemical assay that measures PFK activity as a function of ADP production. A luminescence-based assay for T. brucei PFK activity has been developed which uses luciferase to detect production of ADP. Traditional luciferase-based nucleotide detection reagents rely on ATP production as a direct substrate for the luciferase reaction; however, PFK catalyzes the transfer of a phosphate from ATP to F6P, resulting in the net depletion of ATP. To directly measure the ADP product of the PFK reaction, we used the ADP-Glo detection kit (Promega), which utilizes two separate reactions to 1) deplete all remaining uncatalyzed ATP and 2) convert all remaining ADP to ATP, which is then detected through a traditional luciferase-coupled reaction. Compounds were screened as a concentration-titration series that ranged from 57 uM to 0.7 nM.
# NCGC Assay Protocol Summary:
# Substrate buffer was dispensed into white, solid 1536-well plates at 3uL/well in 0.1M triethanolamine (TEA) buffer, pH 8.0, containing final concentrations of 5 mM MgCl2, 0.01% Tween20, 0.5 mM fructose-6-phosphate (F6P) and 0.1mM ATP. Then, 23 nL of compounds or DMSO were delivered to each well using a pin tool. One uL T. brucei PFK (0.1M TEA, 0.01% Tween20, 0.1% bovine serum albumin (BSA) and 1.25nM PFK, final concentrations) was then dispensed, and plates were incubated at room temperature for 45 min. The luminescent detection reagent, ADP-Glo (Promega), was then added in two steps: the first reagent, ADP-Glo (which converts remaining uncatalyzed ATP), was added at 2.5uL/well and incubated for ten minutes at room temperature, and the second component, Kinase Detection reagent (which converts ADP to ATP as a substrate for luciferase-based luminescence), was added immediately after at 5uL/well, followed by one final ten minute room temperature incubation. The plates were measured on a ViewLux plate reader for luminescent signal using a clear filter with a one second exposure. The %Activity was determined from the corrected luminescence values. As no specific T. brucei PFK inhibitors have been identified in the literature, 1x (1.25nM) and 0x PFK enzyme controls (untreated) were included to normalize %Activity of identified inhibitors; 0x enzyme values corresponded to 100%Activity (full inhibition), while 1x PFK enzyme values were used to normalize 0%Activity (no inhibition).
# Concentration-response curves were fitted to the signals arising from the resulting luminescence. […]
# Potency is the fitted concentration of half-maximal effect.
row,Compound,Potency
1,N[C@H](C(=O)O)[C@H](Cc1ccccc1)C(=O)O,inactive
2,Brc1c(Br)c(Br)c2[nH]cnc2c1Br,inactive
3,CCCC[C@@]1(C2CCCC2)Cc2cc(OCC(=O)O)c(Cl)c(Cl)c2C1=O,inactive
4,CCCn1c(=O)c2[nH]c(C3CCCC3)nc2n(CCC)c1=O,inactive
5,CC(C)[C@@H]1CC[C@@H](C)C[C@@H]1P(=O)(c1ccccc1)c1ccccc1,inactive
6,CN(C)CCC(c1ccc(Br)cc1)c1ccccn1 (stereo not given),inactive
7,CC(=O)O[C@H]1Cc2ccccc2N(C(N)=O)c2ccccc21,inactive
8,OC[C@H]1O[C@@H](n2cnc3cncnc32)[C@H](O)[C@@H]1O,inactive
9,O=c1[nH]c(=O)c2nc3ccccc3nc2[nH]1,inactive
10,CNC(=O)c1cc2c(cn1)[nH]c1ccccc12,inactive
11,OC[C@H]1NC[C@@H](O)[C@@H]1O,inactive
12,CN(C)S(=O)(=O)c1ccc2c(c1)/C(=C/c1cc3c([nH]1)CCCC3)C(=O)N2,inactive
13,COc1ccccc1N1CCN(CCCCN2C(=O)c3ccccc3C2=O)CC1,inactive
14,N[C@H]1CONC1=O,inactive
15,NCC(O)(CS(=O)(=O)O)c1ccc(Cl)cc1 (stereo not given),inactive
16,C#CCn1c(=O)c2c(ncn2C)n(C)c1=O,inactive
17,CN1C2CCC1CC(OC(c1ccccc1)c1ccccc1)C2 (stereo not given),inactive
18,Clc1nccc2c1ccc1ccccc12,inactive
19,CCCCCCN(CCCCCC)C(=O)Cc1c(-c2ccc(F)cc2)[nH]c2ccccc12,inactive
20,CC(N)(Cc1ccc(O)cc1)C(=O)O (stereo not given),inactive

row,Compound,Potency
1,Cc1cc(Cn2cnc3c2C[C@@H](C(=O)O)N(C(=O)C(c2ccccc2)c2ccccc2)C3)ccc1N,inactive
2,N#CC(C#N)=C(N)/C(C#N)=C/c1ccc(O)cc1,inactive
3,CC(=O)/C(C)=N/O,inactive
4,CSC(N)=NCCC[C@H](N)C(=O)O,inactive
5,COc1ccccc1N1CCN(CCCCNC(=O)c2ccc3ccccc3c2)CC1,inactive
6,Cc1nc(N=Nc2cc(S(=O)(=O)O)c3cc([N+](=O)[O-])cc(S(=O)(=O)O)c3c2)c(COP(=O)(O)O)c(C=O)c1O,7.57 µM (active)
7,O=[N+]([O-])c1cccc2cn[nH]c12,inactive
8,N#C/C(=C\c1ccc(O)c(O)c1)C(=O)NCCc1ccccc1,15.1 µM (active)
9,CCCCCC[C@@H]([C@@H](C)O)n1cnc2c(N)ncnc21,inactive
10,Cc1ccc2c(c1)C(N1CCN(C)CC1)=Nc1cccnc1N2,inactive
11,COc1ccc2c(c1)c(CC(=O)O)c(C)n2Cc1ccc(Cl)cc1,inactive
12,N[C@@H](Cc1ccc(O)c(I)c1)C(=O)O,inactive
13,COCc1nc2c([nH]1)c(=O)n(C)c(=O)n2CC(C)C,inactive
14,CC[N+](CC)(CC)CC(=O)Nc1c(C)cccc1C,inactive
15,CC(=O)C(C)=O,inactive
16,CC1C(=O)N(C)C(=O)c2nc[nH]c21 (stereo not given),inactive
17,CC(=O)N[C@@H](Cc1c[nH]c2ccccc12)C(=O)OCc1cc(C(F)(F)F)cc(C(F)(F)F)c1,inactive
18,Cc1nc2n(c(=O)c1CCN1CCC(c3noc4cc(F)ccc34)CC1)CCCC2O (stereo not given),inactive
19,COc1ccc(CCN(C)CCc2ccc(OC)c(OC)c2)cc1OC,inactive
20,COC(=O)C1=C(C)NC(C)=C([N+](=O)[O-])C1c1ccccc1C(F)(F)F (stereo not given),inactive
